For experiment [1], the target named is guinea pig Bradykinin Receptor B2 (BK2), BDKRB2 (gene 100135486) (UniProt O70526). Briefly: NVS_GPCR_gBK2: NovaScreen (NVS) G Protein-Coupled Receptor Assay for guinea pig Bradykinin Receptor B2 (BK2) (AID 2283292). The procedure, abridged: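 Radioligand displacement on guinea pig ileum membranes for 1 h, read by filter-based scintillation counting; loss of signal relative to DMSO. Compounds were screened in duplicate at 25 uM, and those passing the threshold were retested in concentration-response up to 50 uM.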

Experiment [2] addresses guinea pig Serotonin, 5-Hydroxytryptamine Receptor 4 (5HT4), HTR4 (gene 100135548) (UniProt O70528). Briefly: NVS_GPCR_g5HT4: NovaScreen (NVS) G Protein-Coupled Receptor Assay for guinea pig Serotonin, 5-Hydroxytryptamine Receptor 4 (5HT4) (AID 2283294). The procedure, abridged: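 Guinea pig striatal membranes; radioligand competitive displacement, filtration and scintillation counting after 1 h. Primary screen in duplicate at 25 uM; actives then tested in concentration series; loss of binding signal fitted relative to DMSO.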

In the next experiment the target is Adra2b (gene 24174) (UniProt P19328). Nature of the experiment: NVS_GPCR_rmAdra2B: NovaScreen (NVS) G Protein-Coupled Receptor Assay for hybird cells Adrenergic, Alpha 2B Receptor (Adra2B) (AID 2283306). A digest of the protocol:
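Radioligand filter-binding assay on membrane proteins from neuroglioma/blastoma hybrid cells (rodent), 1 h after dosing; scintillation counting, loss of signal vs DMSO. Primary screen in duplicate at 25 uM, actives then run in concentration series.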

Experiment [3] concerns the target rat Somatostatin Receptor (SST), Sstr1 (gene 25033) (UniProt P28646). Briefly: NVS_GPCR_rSST: NovaScreen (NVS) G Protein-Coupled Receptor Assay for rat Somatostatin Receptor (SST) (AID 2283314). A digest of the protocol:
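Rat forebrain membranes; radioligand displacement read by filter-based scintillation counting 1 h after dosing. Primary screen in duplicate at 25 uM. Actives (e.g., 30% inhibition) were rerun as concentration-response to 50 uM max and fitted against DMSO.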

The target of experiment [4] is human Opioid Receptor Mu (Opiate Mu), OPRM1 (gene 4988) (UniProt P35372). Nature of the experiment: NVS_GPCR_hOpiate_mu: NovaScreen (NVS) G Protein-Coupled Receptor Assay for human Opioid Receptor Mu (Opiate Mu) (AID 2283290).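 Note: hits lower bound tracer signal versus DMSO meaning displacement of the ligand.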 The procedure, abridged: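 CHO-derived receptor protein, cell-free; radioligand displacement, filtration + scintillation counting, read at 2.5 h. DMSO = negative control/baseline. Primary: 25 uM single conc, duplicate; secondary: concentration series.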

The target of experiment [5] is mouse Cholecystokinin, CCK2 Receptor (CCKB), Cckbr (gene 12426) (UniProt P56481). Briefly: NVS_GPCR_mCKKBCentral: NovaScreen (NVS) G Protein-Coupled Receptor Assay for mouse Cholecystokinin, CCK2 Receptor (CCKB) (AID 2283293). A digest of the protocol:
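Radioligand displacement binding on mouse forebrain membranes, 2 h exposure, filter-based scintillation counting. Primary screen in duplicate at 25 uM; actives (e.g. ≥30% inhibition) retested in concentration-response up to 50 uM; loss of binding signal relative to DMSO.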

Experiment [6] has as its target rat Serotonin, 5-Hydroxytryptamine Receptor (5HT), Non-Selective Binding, Htr1a (gene 24473) (UniProt P19327). Nature of the experiment: NVS_GPCR_r5HT_NonSelective: NovaScreen (NVS) G Protein-Coupled Receptor Assay for rat Serotonin, 5-Hydroxytryptamine Receptor (5HT), Non-Selective Binding (AID 2283295). The procedure, abridged:
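Radioligand displacement on rat cortical membranes, 1 h incubation, filter-based scintillation counting. Primary duplicates at 25 uM, actives retested in concentration series; loss of signal fitted against DMSO as baseline.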

The target of experiment [7] is rat Opioid Receptor, Non-selective Sodium (Na+) Binding, Oprm1 (gene 25601) (UniProt P33535). Nature of the experiment: NVS_GPCR_rOpiate_NonSelectiveNa: NovaScreen (NVS) G Protein-Coupled Receptor Assay for rat Opioid Receptor, Non-selective Sodium (Na+) Binding (AID 2283311). The procedure, abridged:
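Rat forebrain membranes, radioligand displacement with filter scintillation counting, 1.5 h incubation. Screened in duplicate at 25 µM; hits then run in concentration-response up to 50 µM; loss of binding fitted versus DMSO.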

Experiment [8] concerns 5-hydroxytryptamine receptor 2C (pig). Briefly: NVS_GPCR_p5HT2C: NovaScreen (NVS) G Protein-Coupled Receptor Assay for pig Serotonin, 5-Hydroxytryptamine Receptor 2C (5HT2C) (AID 2283288). The procedure, abridged:
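Pig choroid plexus membranes; radioligand competitive binding, filter-based scintillation counting, read 1 h after dosing. Primary screen in duplicate at 25 uM; actives then run as concentration series; loss of signal versus DMSO baseline.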

The target in experiment [9] is Metabotropic glutamate receptor 1 (Rattus norvegicus) (UniProt P23385). Briefly: NVS_GPCR_rmMGluR1: NovaScreen (NVS) G Protein-Coupled Receptor Assay for rat Glutamate Metabotropic Receptor 1 (MGluR1) (AID 2283305). A digest of the protocol:
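Rat cerebellum membrane preparation, radioligand displacement binding read by filter-based scintillation counting 1 hour after dosing. Initial duplicate single-point screen at 25 uM, then concentration-response up to 50 uM; loss of signal versus DMSO baseline scored.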

The target in experiment [10] is rat Adrenergic, Alpha 1, Non-selective Receptor (Adra1), Adra1a (gene 29412) (UniProt P43140). Briefly: NVS_GPCR_rAdra1_NonSelective: NovaScreen (NVS) G Protein-Coupled Receptor Assay for rat Adrenergic, Alpha 1, Non-selective Receptor (Adra1) (AID 2283289). A digest of the protocol: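 Rat forebrain membranes; radioligand displacement read by filter-based scintillation counting 1 h after dosing. Primary screen in duplicate at 25 uM; hits (e.g. ≥30% inhibition) rerun as concentration–response to 50 uM max. Fitted versus DMSO.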

Experiment [11] has as its system rat Adrenergic, Alpha 1B Receptor (Adra1B), gene 24173. Briefly: NVS_GPCR_rAdra1B: NovaScreen (NVS) G Protein-Coupled Receptor Assay for rat Adrenergic, Alpha 1B Receptor (Adra1B) (AID 2283297). A digest of the protocol: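 Rat liver membranes, radioligand displacement with filter-based scintillation detection, 1 h incubation. Primary screen in duplicate at 25 uM; actives retested in concentration series; activity relative to DMSO.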

Experiment [12] concerns the target rat Adrenergic Receptor, Beta (Adrb), Non-selective Binding, Adrb1 (gene 24925) (UniProt P18090). Briefly: NVS_GPCR_rAdrb_NonSelective: NovaScreen (NVS) G Protein-Coupled Receptor Assay for rat Adrenergic Receptor, Beta (Adrb), Non-selective Binding (AID 2283298). The procedure, abridged:
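Non-selective beta-adrenergic radioligand binding in rat cortical membranes, 1 h incubation, filter-based scintillation read-out. Primary screen 25 uM in duplicate; hits retested in concentration-response up to 50 uM, DMSO baseline.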

The target in experiment [13] is rat Adrenergic Receptor, Alpha 2 (Adra2), Non-selective Binding, Adra2a (gene 25083) (UniProt P22909). Briefly: NVS_GPCR_rAdra2_NonSelective: NovaScreen (NVS) G Protein-Coupled Receptor Assay for rat Adrenergic Receptor, Alpha 2 (Adra2), Non-selective Binding (AID 2283299). The procedure, abridged:
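Rat cortical membranes, radioligand competitive displacement read by filter-based scintillation counting 1.25 hours after dosing. Primary screen in duplicate at 25 uM; actives followed up in concentration series.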

In experiment [14] the target is rat Neurokinin-3 Receptor (NK3), Tacr3 (gene 24808) (UniProt P16177). Briefly: NVS_GPCR_rNK3: NovaScreen (NVS) G Protein-Coupled Receptor Assay for rat Neurokinin-3 Receptor (NK3) (AID 2283310). The procedure, abridged:
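Rat cortical membranes; radioligand binding with filtration and scintillation counting, 2 h after dosing. Primary screen in duplicate at 25 uM, then concentration-response up to 50 uM; loss of binding signal relative to DMSO.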

In experiment [15] the target is rat Adrenergic, Alpha 1A Receptor (Adra1A), Adra1a (gene 29412) (UniProt P43140). Nature of the experiment: NVS_GPCR_rAdra1A: NovaScreen (NVS) G Protein-Coupled Receptor Assay for rat Adrenergic, Alpha 1A Receptor (Adra1A) (AID 2283296). The procedure, abridged: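 Rat cortical membranes pretreated with chlorethyl clonidine; competitive radioligand displacement, 1 h. Filter-based scintillation counting. Primary screen in duplicate at 25 uM, actives followed in concentration series.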

Inconclusive results are not listed. Active and inactive are the calls of the source. Rule for the calls: active = hit-call score of the fitted dose curve at least 0.9, where 1 is the maximum; inconclusive = response in the unintended direction; inactive = score below 0.9.

This is an account of results in PubChem BioAssay (EPA / NIEHS).

Chain of Adra2b (gene 24174) (P19328 whole entry, looked up): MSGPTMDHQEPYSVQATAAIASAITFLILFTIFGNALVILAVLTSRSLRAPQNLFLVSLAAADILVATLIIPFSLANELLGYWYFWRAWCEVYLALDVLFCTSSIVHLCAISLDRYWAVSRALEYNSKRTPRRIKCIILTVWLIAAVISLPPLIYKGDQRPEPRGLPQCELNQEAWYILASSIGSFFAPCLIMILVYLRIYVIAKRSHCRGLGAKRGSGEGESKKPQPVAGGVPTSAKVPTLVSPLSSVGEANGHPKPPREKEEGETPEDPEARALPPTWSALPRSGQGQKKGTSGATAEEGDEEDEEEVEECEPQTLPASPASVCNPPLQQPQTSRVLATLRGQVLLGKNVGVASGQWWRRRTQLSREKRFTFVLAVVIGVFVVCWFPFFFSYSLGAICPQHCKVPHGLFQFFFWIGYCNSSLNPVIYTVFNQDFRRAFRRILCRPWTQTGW
Chain of guinea pig Bradykinin Receptor B2 (BK2), BDKRB2 (gene 100135486) (O70526 whole entry, looked up): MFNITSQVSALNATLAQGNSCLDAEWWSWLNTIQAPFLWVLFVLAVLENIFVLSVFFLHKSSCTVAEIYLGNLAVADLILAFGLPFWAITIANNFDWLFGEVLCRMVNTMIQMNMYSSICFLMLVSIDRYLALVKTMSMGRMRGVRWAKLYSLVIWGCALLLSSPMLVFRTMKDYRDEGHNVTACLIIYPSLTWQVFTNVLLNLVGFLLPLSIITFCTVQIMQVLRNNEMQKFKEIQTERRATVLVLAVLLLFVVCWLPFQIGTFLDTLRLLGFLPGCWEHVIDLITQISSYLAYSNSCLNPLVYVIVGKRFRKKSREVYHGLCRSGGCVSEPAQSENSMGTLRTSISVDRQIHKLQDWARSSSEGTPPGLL
Chain of rat Somatostatin Receptor (SST), Sstr1 (gene 25033) (P28646 whole entry, looked up): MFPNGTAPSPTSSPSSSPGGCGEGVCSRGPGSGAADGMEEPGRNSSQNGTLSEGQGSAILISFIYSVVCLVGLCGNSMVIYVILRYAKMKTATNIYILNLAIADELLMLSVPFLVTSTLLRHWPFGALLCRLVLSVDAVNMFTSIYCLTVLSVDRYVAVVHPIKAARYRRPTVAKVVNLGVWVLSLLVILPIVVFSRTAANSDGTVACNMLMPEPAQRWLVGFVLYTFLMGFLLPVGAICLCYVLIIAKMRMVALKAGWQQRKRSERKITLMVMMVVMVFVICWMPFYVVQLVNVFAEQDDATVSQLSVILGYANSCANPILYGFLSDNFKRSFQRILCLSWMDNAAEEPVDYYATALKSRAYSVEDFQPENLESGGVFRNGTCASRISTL
Chain of rat Serotonin, 5-Hydroxytryptamine Receptor (5HT), Non-Selective Binding, Htr1a (gene 24473) (P19327 whole entry, looked up): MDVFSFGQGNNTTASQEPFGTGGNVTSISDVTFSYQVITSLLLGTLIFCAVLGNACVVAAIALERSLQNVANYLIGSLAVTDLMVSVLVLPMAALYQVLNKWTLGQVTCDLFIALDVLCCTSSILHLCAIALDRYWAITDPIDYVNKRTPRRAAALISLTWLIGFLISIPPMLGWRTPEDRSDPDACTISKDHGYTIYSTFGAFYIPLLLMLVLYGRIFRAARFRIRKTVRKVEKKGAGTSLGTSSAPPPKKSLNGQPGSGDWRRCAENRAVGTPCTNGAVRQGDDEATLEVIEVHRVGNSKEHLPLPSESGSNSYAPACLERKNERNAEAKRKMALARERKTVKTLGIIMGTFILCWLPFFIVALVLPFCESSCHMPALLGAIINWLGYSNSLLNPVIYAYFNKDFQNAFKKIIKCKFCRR
Chain of human Opioid Receptor Mu (Opiate Mu), OPRM1 (gene 4988) (P35372 whole entry, looked up): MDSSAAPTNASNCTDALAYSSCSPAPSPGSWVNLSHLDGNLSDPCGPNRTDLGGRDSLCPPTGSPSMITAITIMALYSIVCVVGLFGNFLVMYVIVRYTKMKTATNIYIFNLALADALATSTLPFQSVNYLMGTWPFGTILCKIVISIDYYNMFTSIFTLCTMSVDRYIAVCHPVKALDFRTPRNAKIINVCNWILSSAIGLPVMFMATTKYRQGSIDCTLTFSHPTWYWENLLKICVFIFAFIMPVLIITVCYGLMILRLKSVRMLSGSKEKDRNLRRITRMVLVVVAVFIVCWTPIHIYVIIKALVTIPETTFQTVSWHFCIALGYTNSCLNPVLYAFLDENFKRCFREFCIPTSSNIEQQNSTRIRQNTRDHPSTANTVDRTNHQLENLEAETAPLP
Chain of guinea pig Serotonin, 5-Hydroxytryptamine Receptor 4 (5HT4), HTR4 (gene 100135548) (O70528 whole entry, looked up): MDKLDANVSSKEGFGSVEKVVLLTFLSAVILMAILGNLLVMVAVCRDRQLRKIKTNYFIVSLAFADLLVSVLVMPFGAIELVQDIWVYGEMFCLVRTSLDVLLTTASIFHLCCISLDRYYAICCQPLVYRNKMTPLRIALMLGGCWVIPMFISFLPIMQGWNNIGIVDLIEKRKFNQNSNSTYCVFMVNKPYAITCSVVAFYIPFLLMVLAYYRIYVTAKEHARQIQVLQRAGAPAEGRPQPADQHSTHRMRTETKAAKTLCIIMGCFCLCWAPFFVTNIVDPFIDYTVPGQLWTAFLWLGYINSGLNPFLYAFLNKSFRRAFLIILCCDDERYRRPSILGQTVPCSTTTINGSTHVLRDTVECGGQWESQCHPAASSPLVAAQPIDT
Chain of rat Adrenergic, Alpha 1, Non-selective Receptor (Adra1), Adra1a (gene 29412) (P43140 whole entry, looked up): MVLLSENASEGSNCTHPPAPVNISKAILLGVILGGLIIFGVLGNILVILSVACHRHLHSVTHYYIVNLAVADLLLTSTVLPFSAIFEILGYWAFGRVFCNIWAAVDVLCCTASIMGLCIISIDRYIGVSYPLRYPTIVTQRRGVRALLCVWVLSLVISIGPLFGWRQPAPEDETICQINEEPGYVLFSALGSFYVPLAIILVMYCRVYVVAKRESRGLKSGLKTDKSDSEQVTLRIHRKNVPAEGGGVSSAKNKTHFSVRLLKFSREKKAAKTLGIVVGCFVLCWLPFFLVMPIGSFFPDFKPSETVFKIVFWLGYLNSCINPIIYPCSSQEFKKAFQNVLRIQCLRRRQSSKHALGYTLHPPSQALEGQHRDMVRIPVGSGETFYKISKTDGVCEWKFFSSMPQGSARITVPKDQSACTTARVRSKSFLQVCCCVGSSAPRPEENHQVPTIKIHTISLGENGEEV
Chain of rat Adrenergic Receptor, Beta (Adrb), Non-selective Binding, Adrb1 (gene 24925) (P18090 whole entry, looked up): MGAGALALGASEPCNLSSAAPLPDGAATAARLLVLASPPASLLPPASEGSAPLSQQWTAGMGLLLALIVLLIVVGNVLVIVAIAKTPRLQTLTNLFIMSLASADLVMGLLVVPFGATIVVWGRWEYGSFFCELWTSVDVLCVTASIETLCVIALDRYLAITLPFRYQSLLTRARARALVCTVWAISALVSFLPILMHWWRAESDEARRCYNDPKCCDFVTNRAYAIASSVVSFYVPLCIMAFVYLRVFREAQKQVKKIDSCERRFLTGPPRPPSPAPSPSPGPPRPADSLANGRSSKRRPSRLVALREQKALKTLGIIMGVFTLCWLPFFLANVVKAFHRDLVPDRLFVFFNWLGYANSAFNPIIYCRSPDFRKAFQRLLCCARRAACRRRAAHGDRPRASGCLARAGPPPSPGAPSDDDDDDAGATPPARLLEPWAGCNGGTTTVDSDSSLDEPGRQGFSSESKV
Chain of rat Opioid Receptor, Non-selective Sodium (Na+) Binding, Oprm1 (gene 25601) (P33535 whole entry, looked up): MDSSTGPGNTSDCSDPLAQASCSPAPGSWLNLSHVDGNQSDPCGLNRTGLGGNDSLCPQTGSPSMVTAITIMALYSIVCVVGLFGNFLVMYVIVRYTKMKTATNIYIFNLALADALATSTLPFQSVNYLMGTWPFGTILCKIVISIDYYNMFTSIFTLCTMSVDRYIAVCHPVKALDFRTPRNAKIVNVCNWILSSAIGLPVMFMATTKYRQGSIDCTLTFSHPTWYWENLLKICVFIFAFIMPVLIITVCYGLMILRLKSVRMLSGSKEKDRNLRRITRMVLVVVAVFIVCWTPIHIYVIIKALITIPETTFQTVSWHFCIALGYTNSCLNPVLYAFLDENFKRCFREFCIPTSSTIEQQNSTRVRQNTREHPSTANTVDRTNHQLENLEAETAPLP
Chain of rat Adrenergic Receptor, Alpha 2 (Adra2), Non-selective Binding, Adra2a (gene 25083) (P22909 whole entry, looked up): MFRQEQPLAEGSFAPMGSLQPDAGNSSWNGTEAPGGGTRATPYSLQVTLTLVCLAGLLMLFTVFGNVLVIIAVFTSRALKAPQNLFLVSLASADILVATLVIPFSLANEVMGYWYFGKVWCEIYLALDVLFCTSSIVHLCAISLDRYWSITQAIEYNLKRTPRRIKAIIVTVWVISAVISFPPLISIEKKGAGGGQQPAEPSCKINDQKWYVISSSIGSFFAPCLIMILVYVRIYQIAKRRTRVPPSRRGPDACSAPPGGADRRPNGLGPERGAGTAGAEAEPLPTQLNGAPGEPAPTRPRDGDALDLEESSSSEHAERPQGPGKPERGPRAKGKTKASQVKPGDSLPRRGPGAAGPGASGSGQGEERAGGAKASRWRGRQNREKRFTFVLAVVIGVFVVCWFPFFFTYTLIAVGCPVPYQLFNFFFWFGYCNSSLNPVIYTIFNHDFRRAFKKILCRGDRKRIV
Chain of rat Adrenergic, Alpha 1A Receptor (Adra1A), Adra1a (gene 29412) (P43140 whole entry, looked up): as the sequence (P43140 whole entry, looked up) above

For the molecule `CCCCCCCCCCC`, the molecule was classed as inactive in experiment [1].

For `CCCCCCC(=O)OCC`, the outcome in experiment [2] was inactive.

Regarding `CNC(=O)[C@H]1O[C@@H](n2cnc3c(NCc4cc(Cl)ccc4OCc4cc(C)no4)ncnc32)[C@H](O)[C@@H]1N`, the call with Adra2b (gene 24174) was inactive. Moreover, the AC50 in [3] was 37.9 µM (active).

Take `CC=Cc1ccc(O)c(OC)c1`: the result in [4] was inactive.

For the molecule `NCCO`, in [1], the molecule was classed as inactive.

Take `COc1cc(C=O)ccc1O`: the call in experiment [1] was inactive.

With `O=C(N[C@@H](Cc1ccccc1)[C@@H](O)C(=O)N1C[C@@H](O)[C@@H](O)C1)c1cc2cc(Cl)ccc2[nH]1`, the AC50 in [4] is 4.96 µM (active); in experiment [5], 8.74 µM (active); in experiment [7], 19.4 µM (active). Besides, in experiment [6], the molecule was classed as inactive.

For `COCCOC[C@H](CC1(C(=O)NC2CCC(C(=O)O)CC2)CCCC1)C(=O)Oc1ccc2c(c1)CCC2` (stereo partly drawn), the AC50 in [3] was 5.45 µM (active).

On to `C=CCOC(=O)c1ccccc1C(=O)OCC=C`, for which the half-maximal activity concentration (AC50) in [8] was 25 µM (active).

As to `Cc1cc(=O)[nH]c(=S)[nH]1`, in experiment [3], the AC50 is 13.2 µM (active).

Regarding `Cc1nc(C)nc(N2C[C@@H](C)N(c3ccnc([C@@H](C)O)n3)[C@@H](C)C2)n1`, the molecule was classed as inactive (in experiment [2]; with Adra2b (gene 24174)).

In the case of `CC1(C)CC(N=C=O)CC(C)(CN=C=O)C1` (stereo not drawn), in experiment [9], the molecule was called inactive.

In the case of `Oc1ccc2c(c1)OC[C@@H](N1CCC(O)(c3ccc(F)cc3)CC1)[C@H]2O`, the molecule was classed as inactive in [8], in experiment [10], in experiment [4], in experiment [2], in experiment [11] and in experiment [7]. Also, in experiment [12], the AC50 is 5.17 µM (active).

Consider `CC(=O)C(C)=CC1C(C)=CCCC1(C)C` (stereo not drawn), for which the result in [6] and in experiment [12] was inactive.

Turning to `CCCCC(CC)COC(=O)CC(C(=O)OCC(CC)CCCC)S(=O)(=O)O` (stereo not drawn), the half-maximal activity concentration (AC50) was 32.4 µM (active) in experiment [8]; 17 µM (active) in experiment [10]; 14.8 µM (active) in experiment [4]; 36 µM (active) in experiment [2]; 25 µM (active) in experiment [6]; 29.2 µM (active) in [11]. Further, the AC50 in experiment [13] was 32.9 µM (active); in the experiment with Adra2b (gene 24174), 22.4 µM (active).

Regarding `CCc1c(C(=O)NN2CCCCC2)nn(-c2ccc(Cl)cc2Cl)c1-c1ccc(Br)cc1`, the outcome in experiment [4], in experiment [2] and in experiment [14] was inactive. Further, in experiment [6], the AC50 was 12 µM (active).

`CCOC(=O)CCC(=O)OCC`: the molecule was classed as inactive in experiment [8], in [4], in experiment [15] and in experiment [13].

For `C=CCc1ccc(O)c(OC)c1`, the molecule was classed as inactive in [8].

A word on the AC50: it is the midpoint of the concentration-response curve, whichever way the signal moves.
